Compound activity: PubChem BioAssay, National Center for Advancing Translational Sciences (NCATS)
Only some compounds are listed: those with a hit (about 19% of all), similar ones and a draw of the others.
HT1080-NT tox: qHTS for induction of synthetic lethality in tumor cells producing 2HG: qHTS for the HT-1080-NT fibrosarcoma cell line. HT-1080-NT fibrosarcoma viability, CellTiter-Glo ATP luminescence, 48 h. Potency, µM (doses to about 46.1 µM), without a hit: at the top dose activity, negative = less viability, actives largely listed as cytotoxic. 1.6% of 360,000 active;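 note: NT is the 2HG producing partner of a matched IDH1 knockdown line; 0% = DMSO-treated cells and -100% = media-only wells without cells; nearly all actives have a fitted effect of over 55% in size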
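Viability of the 2HG-overproducing fibrosarcoma line after 48 hours of compound exposure at 37 degrees C was determined by luminescence with CellTiter-Glo, and concentration-effect curves were then fitted and categorized.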
KB-V1 cytotox: qHTS assay for MDR1-selective chemotherapeutics: Primary screen using the drug-selected MDR subline cells KB-V1; KB-V1 MDR cells viability, CellTiter-Glo, 72 h; Potency, µM (highest dose often 46.1 µM), hits mostly cytotoxic; 3.4% of 400,000 active; AID 1347076, 2019; note: nearly all actives have a fitted effect of over 60% in size
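qHTS viability screen in drug-selected KB-V1 MDR cells: 72 h compound treatment at 37 degrees C, ATP luminescence end point.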
KB-3-1 cytotox: qHTS assay for MDR1-selective chemotherapeutics: Primary screen using the parental adenocarcinoma cell KB-3-1; Potency, µM (highest dose often 46.1 µM), actives largely listed as cytotoxic; AID 1347075, 2019; KB-3-1 viability, CellTiter-Glo ATP luminescence, 72 h; 1.4% of 400,000 active; note: nearly all actives have a fitted effect of over 60% in size
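Parental KB-3-1 adenocarcinoma cells in phenol-red-free DMEM with 10% FBS were pin-treated with compounds at several concentrations, incubated 72 h at 37 °C, and viability read by CellTiter-Glo luminescence; concentration-effect curves were fitted after normalization.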
DT40 TDP1 CPT: qHTS for Inhibitors of human tyrosyl-DNA phosphodiesterase 1 (TDP1): qHTS in cells in presence of CPT; AID 686979, 2013; Potency, µM (top dose mostly 46.2 µM), inactives show at the top dose activity change, negative = growth inhibition, usual class: inhibitors; chicken DT40 Tdp1-/-;hTDP1 cells + 20 nM CPT, ATP luminescence, 48 h; 12% of 420,000 active; note: nearly all actives have a fitted effect of over 55% in size
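Cell growth measured by CellTiter-Glo luminescence after a minimum 48 h, 37 C compound exposure with 20 nM CPT in Tdp1-knockout DT40 cells stably expressing hTDP1, seeded 400/well; qHTS titration format.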
HT1080 IDH1KD tx: qHTS for induction of synthetic lethality in tumor cells producing 2HG: qHTS for the HT-1080-IDH1KD cell line; 2% of 360,000 active; HT-1080 IDH1 knockdown viability, ATP luminescence, 48 h; Potency, µM (highest dose often 46.1 µM), inactives show top-dose activity, negative = toxicity, usual class: cytotoxic;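 note: 0% = DMSO wells and -100% = cell-free medium wells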
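Using the IDH1-knockdown HT-1080 line run in the same batch and compound series as the NT line, viability after 48 h at 37 °C was determined by CellTiter-Glo luminescence and expressed as % activity.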
TDP1 cell noCPT: qHTS for Inhibitors of human tyrosyl-DNA phosphodiesterase 1 (TDP1): qHTS in cells in absence of CPT; DT40 Tdp1-/- hTDP1 cells, no CPT, ATP luminescence, 48 h; Potency, µM (highest dose often 46.2 µM), inactives show at the highest dose activity change, negative = growth inhibition, hits mostly inhibitors; 15% of 420,000 active; note: nearly all actives have a fitted effect of over 55% in size
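A cellular qHTS used chicken DT40 cells lacking endogenous Tdp1 but carrying stably transfected human TDP1. Compounds were applied without camptothecin, and cell growth kinetics were judged by ATP-dependent luminescence after ≥48 hr.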
* marks the source's active call; other numbers are inactive results; i = inactive; ? = inconclusive; . = no result shown; [ ] = another dose, or the depositor's remark. Calls come from the whole dose curve; as a rule, active = well fitted curve in the direction sought with a large enough effect; inconclusive = small, poorly fitted or top-dose-only effect, or another doubt; inactive = no such curve, though single readings can be large; an effect the other way counts as inactive or inconclusive. Unless noted, % is set by controls: 0 for no effect and ±100 for the full control effect; potency is the fitted concentration of half-maximal effect.

SMILES	HT1080-NT tox	KB-V1 cytotox	KB-3-1 cytotox	DT40 TDP1 CPT	HT1080 IDH1KD tx	TDP1 cell noCPT
O=C(Cc1ccc(Cl)c(Cl)c1)Nc1ccccc1N1CCOCC1	-27%	i	i	23µM*	-12%	?
CCOc1ccc(C(=O)c2cn(Cc3ccccc3OC)c3cc4c(cc3c2=O)OCCO4)cc1	.	i	i	?	.	15µM*
CCCOC(=O)c1ccc(NC(=O)C2CC(=O)N(c3ccc(C)cc3)C2)cc1 (stereo unspecified)	.	i	i	.	.	.
Cc1cc(C)c2cc(C(=O)N3CCN(c4ncccc4C(F)(F)F)CC3)[nH]c2c1	?	i	i	?	?	15µM*
CCOC(=O)C1CCN(S(=O)(=O)c2ccc3c(c2)CCCN3C(C)=O)CC1	2%	i	i	-6%	-5%	-18%
Cc1ccc(NC(=O)c2nnn(Cc3cccc(C(F)(F)F)c3)c2N)c(C)c1	.	i	i	?	.	?
Cc1noc(C)c1C(=O)N1CCN(C(=O)c2sc3cc(Cl)ccc3c2Cl)CC1	-5%	23µM*	i	?	-3%	-24%
COc1ccccc1C(=O)N1CCOc2ccc(CN3CCN(Cc4ccccn4)CC3)cc2C1	.	.	.	2%[9.04 µM]	.	-4%
COc1cc(OC)c(C(=O)Nc2cc(S(=O)(=O)N3CCOCC3)ccc2N2CCOCC2)cc1OC	0%	i	i	?	-1%	?
Cc1nc2cc(-c3ccccc3)nn2c(C)c1CCC(=O)NCCc1ccccc1	.	i	i	16µM*	.	?
CC1Sc2ccc(S(=O)(=O)N3CCC(C(=O)NCc4ccco4)CC3)cc2NC1=O (stereo unspecified)	-1%	i	i	?	-8%	?
CCc1ccc(-n2nc(CO)c(C(=O)NCCCCc3ccccc3)n2)cc1	.	.	.	7%	.	-18%
COc1cccc(/C=N/NC(=O)CNC(=O)c2ccco2)c1O	-13%	?	i	6.5µM*	-20%	8.2µM*
CCCCOc1ccc(C(=O)Nc2ccc(N3CCN(C(=O)C(C)C)CC3)cc2)cc1	-5%	i	i	8.2µM*	-17%	7.3µM*
Cc1ccc(Nc2nnc(-c3ccc(C)c(S(=O)(=O)N4CCOCC4)c3)c3ccccc23)cc1	.	i	i	16µM*	.	10µM*
CC(C)(C)CN1CCN(Cc2cc3ccccc3[nH]2)CC1CCO (stereo unspecified)	-5%	i	?	-22%	-3%	-26%
CCCCn1c(=O)c2oc3ccccc3c2n(CC(=O)Nc2cc(C)ccc2C)c1=O	.	i	i	12µM*	.	12µM*
CC(=O)N1c2ccccc2CC1C(=O)N1CCN(c2cccc(C)c2C)CC1 (stereo unspecified)	.	i	i	23µM*	.	15µM*
O=C(NC(=S)Nc1ccc2[nH]c(=O)[nH]c2c1)c1cccc(F)c1	-13%	i	i	-21%	-12%	-23%
O=C1NC(=O)/C(=C/C(=O)N2CCOCC2)S1	0%	i	i	-4%	-1%	-1%
COc1ccc(C2=NC(C(F)(F)F)(C(F)(F)F)c3c(n(C)c(=O)n(C)c3=O)N2)cc1	-12%	?	?	15µM*	-14%	18µM*
Cc1ccnc(NC(=S)N2CCN(c3ccc(F)cc3)CC2)c1	.	i	i	.	.	.
CCOc1ccc(/C=N/NC(=O)c2cc(-c3ccccc3)nc3ccccc23)cc1O	3%	i	i	?	0%	?
Cc1ccc(C(C(=O)NCc2ccc(F)cc2)N(Cc2ccco2)C(=O)c2snc(C(N)=O)c2N)o1 (stereo unspecified)	?	?	i	15µM*	-20%	15µM*
CS(=O)(=O)c1ccc(C(=O)Nc2cccc(-c3nc4ccccc4[nH]3)c2)cc1	-1%	?	i	?	-1%	26µM*
SMILES	HT1080-NT tox	KB-V1 cytotox	KB-3-1 cytotox	DT40 TDP1 CPT	HT1080 IDH1KD tx	TDP1 cell noCPT
COc1ccccc1N1CCN(C(=O)Cn2ncc3c(=O)oc4ccc(C)cc4c32)CC1	.	i	i	-27%	.	?
O=C(Nc1ccc(C(F)(F)F)cc1)N1CCC(N2CCCCC2)CC1	.	.	.	?	.	-20%
CCc1ccc(NC(=O)Cn2c(=O)n(CCCC(=O)NCc3ccc4c(c3)OCO4)c(=O)c3ccccc32)cc1	.	i	i	21µM*	.	?
Oc1[nH]c2ccccc2c1N=Nc1nc(Nc2ccccc2)nc(N2CCOCC2)n1	3%	?	i	-105%	2%	1.8µM*
COc1ccc(NC(=O)CN(c2ccccc2)S(=O)(=O)c2ccccc2)c(OC)c1	-10%	?	i	?	0%	?
Cc1ccc(-n2cc(-c3ccccc3)c3c(N4CCOCC4)ncnc32)cc1	?	?	i	-29%	?	?
CCOC(=O)C1(CC2CC2)CCN(Cc2cnc(-c3ccc(OC)cc3)nc2)CC1	-9%	?	?	?	?	16µM*
Cc1c(O)c(CN(C)C)cc2c1oc(=O)c1ccccc12	3%	?	i	0%	9%	?
COc1ccc(N(CC(=O)Nc2ccc(Cl)cc2C)S(=O)(=O)c2ccccc2)c(OC)c1	.	i	i	?	.	18µM*
CCOCCCn1c(SCC(=O)Nc2oc(C)c3c(C)n[nH]c(=O)c23)nc2ccccc2c1=O	-18%	i	i	23µM*	-12%	?
Cc1noc(C)c1C(=O)N1CCC[C@@]2(CCN(Cc3nccs3)C2)C1	.	.	.	-3%	.	-14%
O=C(NCCc1ccccc1)C1CCN(c2ncnc3c2nc2n3CCCCC2)CC1	.	.	.	-5%	.	3%
O=C(O)C1=C[C@@H](c2csc3ccccc23)C[C@@H](OCc2ccc(CO)cc2)O1	2%	i	i	?	0%	-13%
Cc1ccc(CSc2oc(-c3ccco3)nc2S(=O)(=O)c2ccc(Br)cc2)cc1	.	i	i	?	.	?
